These results are taken from PubChem BioAssay.

Experiment [1] in a line: antimalarial activity against Dd2 strain (AID 2302;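 active means growth inhibition above 50% at the single 2 µM test dose, taken to imply half-maximal potency below 2 µM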;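 further: 0% = DMSO untreated growth and 100% = chloroquine plus artemisinin killed control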). The note with it: P. falciparum Dd2 in RBCs, LDH growth readout, 72 h; at 2 µM; stronger effect = higher value.
Experiment [2] in a line: human hepatoma cell viability loss – ATP luminescence, cytotoxicity control for P. falciparum antimalarial project, primary screen (AID 2303;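 active means inhibition above 50%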;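 further: 0% = DMSO wells and 100% = digitonin-killed cells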). The note with it: HepG2 viability, 24-48 h, at 10 µM, stronger effect = higher value.
For experiment [3], the target named is L-lactate dehydrogenase (Plasmodium falciparum (isolate CDC / Honduras)) (UniProt Q27743). The experiment can be described thus: PfLDH activity inhibition – cell lysate, 3D7 strain, counter-screen for P. falciparum growth inhibition project (AID 2304).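 Further: 0% = vehicle and 100% = reference inhibitor.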 The note with it: P. falciparum 3D7 crude extract, LDH APAD/NBT absorbance; at 2 µM; stronger effect = higher value.
Experiment [4] can be described thus: inhibition of 3D7 malaria parasite growth – strain 3D7 (AID 2306).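 Further: 0% = DMSO wells and 100% = chloroquine plus artemisinin control wells.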 The note with it: P. falciparum 3D7 erythrocytic growth, LDH absorbance, 72 h; at 2 µM; stronger effect = higher value.
Experiment [5] concerns the target Calcium-dependent protein kinase 1 (Plasmodium falciparum (isolate 3D7)) (UniProt P62344). The experiment can be described thus: PfCDPK1 kinase inhibitors, biochemical, TCAMS library (AID 1159585; cut-off not given, nearly all actives have IC50 up to about 0.98 µM;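 further: inhibitors leave more ATP so luminescence rises with inhibition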). The note with it: recombinant PfCDPK1, Kinase-Glo ATP depletion luminescence. On the technique in general: Kinase-Glo reads ATP consumption through a luciferase reaction.

Experiment [6] addresses Plasmodium falciparum protein kinase 6 (PK6, PF3D7_1337100) (UniProt Q8IDW1). Kind of experiment: PfPK6 kinase inhibitors, biochemical, TCAMS library (AID 1159586). The note with it: recombinant PfPK6, Kinase-Glo ATP depletion luminescence.
Experiment [7] has as its target Protein kinase 7 (PK7), Plasmodium falciparum 3D7 (PF3D7_0213400) (UniProt Q7YTF7). The experiment can be described thus: inhibition of Plasmodium PK7 catalytic activity – biochemical, TCAMS antimalarial set, Kinase-Glo luminescence (AID 1159587). The note with it: recombinant PfPK7, Kinase-Glo ATP depletion luminescence.
The target in experiment [8] is Calcium-dependent protein kinase 4 (Plasmodium falciparum (isolate 3D7)) (UniProt Q8IBS5). Kind of experiment: PfCDPK4 kinase inhibitors, biochemical, TCAMS library (AID 1159588; cut-off not given, nearly all actives have IC50 up to about 0.91 µM). The note with it: recombinant PfCDPK4, Kinase-Glo ATP depletion luminescence.

Unmarked numbers belong to inactive results. For some assays here: Potency and affinity values are given separately. Active and inactive are the calls of the source. Unless noted, how the calls were made is not given here.

Sequence of L-lactate dehydrogenase (Plasmodium falciparum (isolate CDC / Honduras)) (Q27743 whole entry, looked up): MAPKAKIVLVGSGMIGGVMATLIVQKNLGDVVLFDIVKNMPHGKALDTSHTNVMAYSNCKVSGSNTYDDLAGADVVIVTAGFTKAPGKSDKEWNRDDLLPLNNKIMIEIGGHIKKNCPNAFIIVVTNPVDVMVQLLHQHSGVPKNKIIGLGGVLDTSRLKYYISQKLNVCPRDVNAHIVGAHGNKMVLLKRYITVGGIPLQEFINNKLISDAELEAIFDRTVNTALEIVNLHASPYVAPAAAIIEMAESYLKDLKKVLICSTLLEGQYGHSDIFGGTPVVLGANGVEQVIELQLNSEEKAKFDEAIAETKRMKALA
Sequence of Calcium-dependent protein kinase 4 (Plasmodium falciparum (isolate 3D7)) (Q8IBS5 whole entry, looked up): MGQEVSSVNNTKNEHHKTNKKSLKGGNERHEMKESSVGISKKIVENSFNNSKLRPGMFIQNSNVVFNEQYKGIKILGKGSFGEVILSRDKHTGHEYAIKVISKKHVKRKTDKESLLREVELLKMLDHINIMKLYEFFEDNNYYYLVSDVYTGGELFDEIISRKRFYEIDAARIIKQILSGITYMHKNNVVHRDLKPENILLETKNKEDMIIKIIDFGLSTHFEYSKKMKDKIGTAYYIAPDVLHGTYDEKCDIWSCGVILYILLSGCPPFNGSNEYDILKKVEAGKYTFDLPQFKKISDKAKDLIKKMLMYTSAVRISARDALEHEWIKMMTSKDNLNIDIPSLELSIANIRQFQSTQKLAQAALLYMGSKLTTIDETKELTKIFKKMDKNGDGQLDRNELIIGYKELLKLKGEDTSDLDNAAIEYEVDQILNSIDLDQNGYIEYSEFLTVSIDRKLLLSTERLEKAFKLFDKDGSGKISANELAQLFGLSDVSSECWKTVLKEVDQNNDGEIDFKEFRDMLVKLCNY
Sequence of Protein kinase 7 (PK7), Plasmodium falciparum 3D7 (PF3D7_0213400) (Q7YTF7 1-343): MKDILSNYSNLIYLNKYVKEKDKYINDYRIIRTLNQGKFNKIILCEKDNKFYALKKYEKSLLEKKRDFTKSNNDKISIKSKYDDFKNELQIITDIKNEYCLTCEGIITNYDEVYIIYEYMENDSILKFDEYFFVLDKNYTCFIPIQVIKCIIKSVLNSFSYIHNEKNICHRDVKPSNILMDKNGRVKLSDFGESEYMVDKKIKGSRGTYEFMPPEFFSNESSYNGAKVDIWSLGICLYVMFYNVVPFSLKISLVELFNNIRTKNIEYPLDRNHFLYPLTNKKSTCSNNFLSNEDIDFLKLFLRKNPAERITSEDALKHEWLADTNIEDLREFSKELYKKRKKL
Sequence of Plasmodium falciparum protein kinase 6 (PK6, PF3D7_1337100) (Q8IDW1 1-305): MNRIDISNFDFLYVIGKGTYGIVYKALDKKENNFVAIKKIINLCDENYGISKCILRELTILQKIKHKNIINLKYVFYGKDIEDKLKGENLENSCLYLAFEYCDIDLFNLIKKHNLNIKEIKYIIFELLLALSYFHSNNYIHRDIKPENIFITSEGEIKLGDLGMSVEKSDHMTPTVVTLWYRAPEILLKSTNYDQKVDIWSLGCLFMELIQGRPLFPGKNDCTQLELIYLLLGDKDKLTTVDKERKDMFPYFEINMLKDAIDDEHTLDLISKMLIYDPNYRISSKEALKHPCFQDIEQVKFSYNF
Sequence of Calcium-dependent protein kinase 1 (Plasmodium falciparum (isolate 3D7)) (P62344 whole entry, looked up): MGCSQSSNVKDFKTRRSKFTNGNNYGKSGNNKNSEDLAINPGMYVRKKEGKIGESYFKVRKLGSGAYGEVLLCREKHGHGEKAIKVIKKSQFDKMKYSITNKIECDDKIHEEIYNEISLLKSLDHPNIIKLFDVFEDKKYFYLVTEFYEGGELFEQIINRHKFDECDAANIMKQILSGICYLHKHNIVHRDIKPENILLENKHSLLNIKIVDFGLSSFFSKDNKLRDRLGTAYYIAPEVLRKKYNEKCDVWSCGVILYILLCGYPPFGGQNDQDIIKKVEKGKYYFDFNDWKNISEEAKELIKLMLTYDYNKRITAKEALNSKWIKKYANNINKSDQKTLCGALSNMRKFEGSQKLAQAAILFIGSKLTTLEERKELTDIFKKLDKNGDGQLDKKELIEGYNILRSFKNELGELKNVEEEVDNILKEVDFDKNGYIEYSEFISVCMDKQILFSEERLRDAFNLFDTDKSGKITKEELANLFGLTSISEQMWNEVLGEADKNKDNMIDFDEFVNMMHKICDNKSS

Broadly, the inhibition is the drop in the measured response relative to a control, in per cent. As to `CCN(CC)CCNc1ccnc2ccc3ccccc3c12`, the growth inhibition in experiment [1] is 67% (active); in experiment [4], 100% (active). Besides, the inhibition in experiment [2] was 5%; in experiment [3], 6%. Also, the outcome in experiment [5], in experiment [6], in experiment [7] and in experiment [8] was inactive.
Regarding `O=C(Nc1ccc([N+](=O)[O-])cc1)Nc1cc(OCC(F)(F)F)cc(OCC(F)(F)F)c1`, the growth inhibition in experiment [1] and in experiment [4] was 100% (active) throughout. In addition, the values for the inhibition in experiment [2] and in experiment [3] were 71% (active) and 5%, respectively. Also, the result in experiment [5], in experiment [6], in experiment [7] and in experiment [8] was inactive.
In the case of `O=C(NC1CCN(Cc2ccccc2)CC1)c1cccc(-c2nc3ccc(Cl)cc3[nH]2)c1`, the growth inhibition was -1% in experiment [1] and 98% (active) in experiment [4]. Also, the inhibition in experiment [2] is 6%; in experiment [3], -3%. In addition, the result in experiment [5], in experiment [6], in experiment [7] and in experiment [8] was inactive.
On to `CCc1nc2ccc(C(=O)OC)nc2n1Cc1ccc2oc(-c3ccccc3N)c(Br)c2c1`, for which the growth inhibition in experiment [1] was 75% (active); in experiment [4], 93% (active). In addition, the inhibition in experiment [2] is 8%; in experiment [3] it was -2%. The result in experiment [5], in experiment [6], in experiment [7] and in experiment [8] was inactive.
In the case of `CCN(CC)CCNc1ccnc2c3ccccc3n(C)c12`, the growth inhibition was 99% (active) in experiment [1] and 101% (active) in experiment [4]. Moreover, the results for the inhibition in experiment [2] and in experiment [3] were 14% and -4%, respectively. In addition, the outcome in experiment [5], in experiment [6], in experiment [7] and in experiment [8] was inactive.
For the compound `COc1ccc(CCNCCCCCCNCCc2ccc(Cl)c(Cl)c2)cc1OC`, the growth inhibition in experiment [1] was 10%; in experiment [4] it was 101% (active). Also, the inhibition in experiment [2] is 59% (active); in experiment [3], -1%. The outcome in experiment [5], in experiment [6], in experiment [7] and in experiment [8] was inactive.
On to `CCOC(=O)c1ccc(N=C2SC(=Cc3cc(Br)ccc3O)C(=O)N2C)cc1`, for which the growth inhibition in experiment [1] is 96% (active); in experiment [4], 99% (active). Also, the inhibition in experiment [2] was -3%; in experiment [3], -2%. The result in experiment [5], in experiment [6], in experiment [7] and in experiment [8] was inactive.
Regarding `C=C[C@]1(C)C[C@@H](OC(=O)CNC[C@@H](O)CN2C[C@H](c3ccnc4ccc(OC)nc34)OC2=O)[C@]2(C)[C@H](C)CC[C@]3(CCC(=O)[C@H]32)[C@@H](C)[C@@H]1O`, the growth inhibition is 82% (active) in experiment [1] and 89% (active) in experiment [4]. The inhibition in experiment [2] was 0%; in experiment [3], -3%. In addition, the result in experiment [5], in experiment [6], in experiment [7] and in experiment [8] was inactive.
As for `Nc1ncc(-c2ccc(F)cc2)cc1-c1nc2ccc(Cl)cc2[nH]1`, the growth inhibition in experiment [1] is 44%; in experiment [4], 99% (active). Further, the inhibition was 45% in experiment [2] and 0% in experiment [3]. The result in experiment [5], in experiment [6], in experiment [7] and in experiment [8] was inactive.
As for `COc1ccc(-c2cccc(NC(=O)c3cccc(C#N)c3)c2)cc1CN(C)CCO`, the growth inhibition is 30% in experiment [1] and 96% (active) in experiment [4]. In addition, the inhibition in experiment [2] was 28%; in experiment [3] it was -7%. In addition, the outcome in experiment [5], in experiment [6], in experiment [7] and in experiment [8] was inactive.
`NC(N)=Nc1cccc(NC(=O)Nc2cccc(N=C(N)N)c2)c1`: the growth inhibition is 71% (active) in experiment [1] and 87% (active) in experiment [4]. For the same compound, the inhibition in experiment [2] was -7%; in experiment [3], 7%. Moreover, the outcome in experiment [5], in experiment [6], in experiment [7] and in experiment [8] was inactive.
Turning to `CN1CCN(Cc2ccc(-c3ccc4c(Nc5ccc(F)cc5Cl)ccnc4c3)o2)CC1`, the growth inhibition in experiment [1] and in experiment [4] was 100% (active) in each case. For the same compound, the values for the inhibition in experiment [2] and in experiment [3] were 8% and -3%, respectively. In addition, the outcome in experiment [5], in experiment [6], in experiment [7] and in experiment [8] was inactive.
In the case of `COc1ccc(-c2cccc(NC(=O)c3ccc(Cl)cc3)c2)cc1CN1CCC(O)CC1`, the growth inhibition in experiment [1] is 43%; in experiment [4], 100% (active). The inhibition is 51% (active) in experiment [2] and 3% in experiment [3]. The result in experiment [5], in experiment [6], in experiment [7] and in experiment [8] was inactive.
As to `O=[N+]([O-])c1ccc(Nc2nc(NN=Cc3cccc(O)c3)nc(N3CCCC3)n2)cc1`, the figures for the growth inhibition in experiment [1] and in experiment [4] were 9% and 88% (active), respectively. In addition, the inhibition in experiment [2] is -6%; in experiment [3], -5%. Also, the result in experiment [5], in experiment [6], in experiment [7] and in experiment [8] was inactive.
For `CCCC1CCNC(C(O)c2ccnc3ccc(OC)cc23)C1` (configuration not stated), the growth inhibition is 78% (active) in experiment [1] and 98% (active) in experiment [4]. The values for the inhibition in experiment [2] and in experiment [3] were -15% and -3%, respectively. Moreover, the outcome in experiment [5], in experiment [6], in experiment [7] and in experiment [8] was inactive.
`CC(=O)Nc1cccc(C(=O)Nc2cccc(-c3csc(-c4nc5ccccc5[nH]4)c3)c2)c1`: the growth inhibition was 97% (active) in experiment [1] and 96% (active) in experiment [4]. The inhibition is 39% in experiment [2] and 1% in experiment [3]. Besides, the outcome in experiment [5], in experiment [6], in experiment [7] and in experiment [8] was inactive.
Consider `CC(C)c1cc(N)c2cc(NC(=O)COCC(=O)Nc3ccc4nc(C(C)C)cc(N)c4c3)ccc2n1`, for which the growth inhibition in experiment [1] and in experiment [4] was 95% (active) throughout. Moreover, the inhibition is -8% in experiment [2] and 0% in experiment [3]. In addition, the result in experiment [5], in experiment [6], in experiment [7] and in experiment [8] was inactive.
`CN1CCN(CCCN(Cc2csc(-c3ccc(CNCc4ccccc4)cc3)n2)S(=O)(=O)c2ccccc2Cl)CC1`: the results for the growth inhibition in experiment [1] and in experiment [4] were 81% (active) and 93% (active), respectively. In addition, the inhibition in experiment [2] was 13%; in experiment [3], -5%. For the same compound, the result in experiment [5], in experiment [6], in experiment [7] and in experiment [8] was inactive.
As to `O=C(CN1CCN(C(C(=O)Nc2cc(C(F)(F)F)ccc2Cl)c2ccccc2)CC1)NC1CC1` (configuration not stated), the growth inhibition was 93% (active) in experiment [1] and 95% (active) in experiment [4]. In addition, the inhibition is -6% in experiment [2] and -3% in experiment [3]. Further, the result in experiment [5], in experiment [6], in experiment [7] and in experiment [8] was inactive.
